Screening data (PubChem)
aSyn UTR act = Activators via SNCA 5'UTR binding, MLPCN; activity score, % (tested at 7.5 µM), hits read low; AID 1814, 2009; hit rate 7.1% among 300,000; alpha-synuclein 5'UTR reporter, activators screen; in the data active = activity score below about -60%
Numbers stand for hits; i = inactive. A selection follows.

SMILES	aSyn UTR act
CC(C)COc1ccc(C(=O)Nc2ccc(SC(F)F)cc2)cc1	-90
O=C(O)/C=C\C(=O)Nc1ccccc1C#Cc1ccc(Br)cc1	-290
Cc1ccc(OCc2ccc(C(=O)Nc3nccs3)o2)cc1	-88
CCOC(=O)Cc1csc(N/N=C\c2cccc(Br)c2)n1	-66.1
COc1ccc(NCc2nc3ccccc3n2CCOc2ccc(C)cc2)cc1	-114.2
O=C1c2ccccc2CN1CCSC(=S)N1CCOCC1	-105.3
COc1ccc2c(c1)c1nnc(SC)nc1n2C	-68
O=C(CCCc1ccccc1)N1CCN(C2CCCCC2)CC1	-115.3
O=C(Nc1nnc(-c2ccccc2)s1)c1ccccc1F	-151.8
CC(=O)c1ccc(OCc2cc(C(=O)NC(C)CCn3cccn3)no2)cc1 (stereo not drawn)	-164
FC(F)(F)c1ccc(C2NCCc3sccc32)cc1 (stereo not drawn)	-63
C/C(CC(=O)Nc1ccc(OCc2ccccc2)cc1)=N\NC(=O)C(=O)Nc1ccc(C)c(Cl)c1	-69.3
Cc1ccc(C(=O)NCCSC(C)(C)C)cc1[N+](=O)[O-]	-119
Cc1ccc(-n2c(-c3ccc(Br)cc3)c[n+]3c2CCc2ccc4cccnc4c2-3)cc1	i
c1ccc2c(c1)CCN(c1ncnc3c1[nH]c1ccccc13)C2	-102.0
N#CC1(NC(=O)Cn2ncc(Cl)c(Cl)c2=O)CCCCC1	-206
CC1(C(=O)OCC(=O)Nc2ccccc2)CC1(Cl)Cl (stereo not drawn)	-68.6
O=C(NCCc1ccccc1)c1c[nH]c2c(F)cccc2c1=O	-94
CCC1CCCCN1C(=O)CCS(=O)(=O)c1ccccc1 (stereo not drawn)	-92.6
Cc1ccc2nc(-c3ccc(NC(=S)NC(=O)C(C)C)cc3)sc2c1	-208
Cc1ccc(C(=O)Nc2ccc3c(c2)OCCO3)c(Cl)c1	i
Cc1ccc(/C=N/N2CCN(c3ccccc3)CC2)cc1	-100
CCN1CCN(Cc2ccc(OCc3ccccc3)cc2)CC1	-77.3
Cc1c(/C=C/C(=O)c2ccc(C(C)C)cc2)cnn1C	-92
CCOc1cccc(C(=O)Nc2nccs2)c1	-172.7
SMILES	aSyn UTR act
O=C(CN1C(=O)c2ccccc2S1(=O)=O)c1ccc(F)cc1	i
COc1ccc2oc(-c3ccc(C)c(NC(=O)c4ccc(N5CCOCC5)c([N+](=O)[O-])c4)c3)nc2c1	-94.7
CC/C(=N/NC(=O)c1ccccc1)c1ccc(OCCN2CCOCC2)cc1	-103
Cc1ccc(OCC(=O)N/N=C/C=C/c2ccco2)c(Br)c1	-64
CCN1/C(=C/c2ccc3cccc(C)c3[n+]2CC)Sc2ccccc21	-134
Cc1cc(=O)[nH]c(N/N=C/c2ccccn2)n1	i
N#Cc1cc2cc3c(cc2nc1N1CCCCC1)OCCO3	-222
C/C(=N\NC(=O)C(N)=O)c1ccc(NC(=O)c2cccs2)cc1	-140
CC(=O)c1cccc(NC(=O)c2cnn3ccccc23)c1	-106
COc1ccc2nc(SCC(=O)NC3CC3)c(C#N)cc2c1	-68
O=C(NCc1ccccc1)c1cc(-c2ccco2)on1	-97
Oc1c(Br)cc(Br)cc1C=Nc1ccc2c(c1)OCO2	-66
COc1ccc(OCCSc2nc(N)cc(N)n2)cc1	-102.9
COc1ccc(C)cc1-n1nnnc1SCc1nc2ccccc2s1	-147.9
CCOC(=O)c1c(C)[nH]c(C(=O)OCCOc2ccccc2C)c1C	-132
N#C/C(=C/c1ccco1)c1nc2ccccc2s1	-282
N/C(=N\OC(=O)c1ccco1)c1ccccc1	-275.0
O=C1NCCN/C1=C\C(=O)c1ccc(Br)cc1	-120.1
Cc1ccnc(S(=O)(=O)Cc2ccc([N+](=O)[O-])cc2)n1	-70
CC(=O)N/C(N)=N/c1nc(=O)c2ccccc2s1	-98.7
O=C(c1ccccc1)c1ccc2nc(-c3ccc(NC(=O)c4ccccc4Br)cc3)[nH]c2c1	i
O=C(Cc1cccs1)Nc1ccc(N2CCOCC2)cc1	-97
Oc1c(-c2cc(-c3ccco3)[nH]n2)ccc2ccccc12	-170
Fc1cccc2sc(Nc3nnc(-c4ccccc4)o3)nc12	-90
CCOCC(=O)Nc1nnc(C2CCCCC2)s1	-123
SMILES	aSyn UTR act
CCOc1ccc2nc(SCc3ccc(F)cc3)sc2c1	-67.7
O=C(Nc1cccc(Cl)c1)c1cnc[nH]1	-87
CCc1ccc(N2C(=O)Cc3c2nc(N)c(C#N)c3N)cc1	-160
COc1ccc(-c2csc(Nc3cc(C)ccn3)n2)cc1C	-155
Nc1c2ccccc2nc2ccccc12	i
COc1cc2c(cc1OC)CN(c1ccc(C(F)(F)F)cn1)CC2	-156.5
CCOc1ccc(S(=O)(=O)Nc2cc(OC)ccc2OC)cc1	i
Cc1cc(NC(=O)c2ccc(NC(=O)C(C)C)cc2)no1	-62
CCC(C)NC(=O)c1ccc2c(Cl)c3c(nc2c1)CCC3 (stereo not drawn)	-164
O=C(Nc1ccc2c(c1)ncn2C1CCCCC1)c1ccco1	-116.7
CCCC(=O)Nc1nnc(-c2ccc3c(c2)OCO3)s1	-141
CC1CCCCN1C(=O)C1CC(c2ccc(F)cc2)=NO1 (stereo not drawn)	-88.7
CCC(C)NC(=O)c1cc2cc3ccc(OC)cc3nc2o1 (stereo not drawn)	-146.9
CSc1ccc(/C=C/C(=O)NC(=O)c2ccccc2O)cc1	-119
N#Cc1c(NC(NC(=O)c2ccco2)C(=O)c2ccccc2)sc2c1CCCC2 (stereo not drawn)	-77
CCCCN(CC)C(=O)c1cc2cc3ccc(OC)cc3nc2o1	-110.9
O=C(Nc1cccc(Cl)c1)c1ccc2c(=O)n3c(nc2c1)CCCCC3	-217
C/C(=N/OC(=O)CC(C)C)c1cc(-c2ccc(Cl)cc2)no1	-146
C=C1[C@@H](C)C2[C@H](Cc3ccccc3)NC(=O)[C@]23OC(=O)CC[C@H](O)CCC[C@H](C)C/C=C/[C@H]3[C@@H]1O (stereo partly drawn)	i
COc1ccc(N(CC(=O)Nc2cc(Cl)ccc2C)S(=O)(=O)c2c(C)noc2C)cc1	i
COc1ccc2nc(NC(=O)C3COc4ccccc4O3)sc2c1 (stereo not drawn)	-80.1
Cc1ccccc1NC(=S)c1ccc2ccccc2n1	-110
C/C(=N/NC(=O)c1ccc(C)s1)c1ccncc1	-87
COC(=O)CCS(=O)(=O)c1nc(-c2ccccc2)cc(C(F)(F)F)n1	-73.2
NC(=O)c1ccsc1NC(=O)CSc1ccccc1F	-119
SMILES	aSyn UTR act
Oc1ccc2ccccc2c1/C=N/Nc1nnc(-c2ncc[nH]2)c2ccccc12	i
CC(=O)Nc1nc(-c2ccc3c(c2)CC(C)N3C(=O)C2CC2)c(C)s1 (stereo not drawn)	-295
O=C(N=C1N=C2C=CC=CN2Cc2ccccc21)c1ccc(S(=O)(=O)N2CCCC2)cc1	-134
Cc1nc(-c2ccc(NC(=O)C3CC3)cc2)cs1	-160.5
COc1ccc(/C=C/C(=O)Nc2cccc(C(C)=O)c2)cc1	-95.3
Cc1cc(C)cc(NC(=O)/C(C#N)=C/c2cn(CC(=O)NCc3ccco3)c3ccccc23)c1	i
